Screening data as filed in PubChem.
CHRM1 PAM: human M1 muscarinic receptor positive allosteric modulators, primary screen, CHO-K1 cells, Fluo-8 calcium fluorescence, 1536-well | 360,000 compounds, 0.088% hits | Muscarinic acetylcholine receptor M1 (Homo sapiens), P11229 | CHO-K1 hM1, ACh EC20; 0% = ACh EC20, 100% = maximal ACh | activation, % at 3 µM; in the data active = activation above about 19%, passing the limit was not always enough
Target sequence (P11229 whole entry, looked up): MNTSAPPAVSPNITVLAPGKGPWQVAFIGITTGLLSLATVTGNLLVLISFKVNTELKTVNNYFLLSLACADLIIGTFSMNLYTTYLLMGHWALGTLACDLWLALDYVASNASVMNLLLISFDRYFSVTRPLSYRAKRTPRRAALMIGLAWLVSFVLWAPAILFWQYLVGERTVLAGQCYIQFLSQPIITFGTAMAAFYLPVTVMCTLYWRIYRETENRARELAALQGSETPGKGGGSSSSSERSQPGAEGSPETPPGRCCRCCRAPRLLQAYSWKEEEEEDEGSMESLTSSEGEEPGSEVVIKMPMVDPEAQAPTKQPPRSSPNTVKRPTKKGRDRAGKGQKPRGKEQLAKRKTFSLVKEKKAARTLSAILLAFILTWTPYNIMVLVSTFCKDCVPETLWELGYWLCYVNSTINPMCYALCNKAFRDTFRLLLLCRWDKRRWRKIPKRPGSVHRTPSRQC
M1 ag: human M1 muscarinic receptor agonists, primary screen, Fluo-8 calcium fluorescence, CHO-K1 cells, HTS. CHO-K1 hM1, agonist mode; 0% DMSO, 100% acetylcholine EC100. activation, % at 3 µM. 360,000 compounds, 0.33% hits;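 active = activation above the run's mean compound activation plus 3 SD, cut at about 16% in these data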;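 also: peak over basal fluorescence ratio within a 140 s kinetic read after compound addition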
M4 ag: human M4 muscarinic receptor agonists, primary screen, CHO-K1 cells, Fluo-8 calcium fluorescence. CHO-K1 hM4/Gqi5; vehicle 0%, full acetylcholine response 100%. activation, % at 3 µM. 360,000 compounds, 0.14% hits;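 active = activation above the run mean over all test wells plus 3 SD, cut at about 32% in these data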;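 also: peak over basal fluorescence ratio per well then scaled between controls; 0% = DMSO wells and 100% = acetylcholine at EC100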
CHRM1 antagonist: human M1 muscarinic receptor antagonists, primary screen, CHO-K1 cells, Fluo-8 calcium fluorescence, 1536-well; Muscarinic acetylcholine receptor M1 (Homo sapiens), P11229; 360,000 compounds, 1.3% hits; inhibition, % at 3 µM; CHO-K1 hM1, ACh EC80 antagonist;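 active = percent inhibition above its own plate's cutoff, namely the mean of that plate's compound wells plus 3 SD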;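 also: peak over basal fluorescence ratio during 140 s after agonist addition; 0% = ACh EC80 plus DMSO and 100% = DMSO alone without agonist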
CHRM4 antagonist: human M4 muscarinic receptor antagonists, primary screen, CHO cells, Fluo-8 calcium fluorescence. Muscarinic acetylcholine receptor M4 (Homo sapiens), P08173. AID 624125, 2012. 360,000 compounds, 0.73% hits. inhibition, % at 3 µM. CHO-hM4 cells, ACh EC80;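 active = inhibition above its plate's cutoff, the mean inhibition of sample wells plus 3 SD, cut at about 27% in these data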;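 also: 0% = acetylcholine EC80 with DMSO and 100% = DMSO without agonist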
M4 PAM: human M4 muscarinic receptor positive allosteric modulators, primary screen, CHO-K1 cells, Fluo-8 calcium fluorescence | Muscarinic acetylcholine receptor M4 (Homo sapiens), P08173 | CHO-K1 hM4/Gqi5, ACh EC20; 0% = ACh EC20, 100% = maximal ACh | activation, % at 3 µM | 360,000 compounds, 0.4% hits | AID 624126, 2012;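 active = activation above its plate's cutoff, the mean activation of sample wells plus 3 SD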
* marks the source's active call; other numbers are inactive results. Rows were chosen to be rich in hits. Some 2.2% of all compounds tested hit in one or more screens of this group.

SMILES | CHRM1 PAM | M1 ag | M4 ag | CHRM1 antagonist | CHRM4 antagonist | M4 PAM
Cc1cc(C(=O)NCCCN2CCN(C3CCCCC3)CC2)n(-c2ccccc2)n1 | 0 | 36* | 0 | 7 | 2 | -4
Cn1cnc2c1c(=O)n(CC(O)CO)c(=O)n2C (stereo not given) | -9 | 0 | 0 | 29* | -2 | -1
CN1CCN(/N=C/c2ccc(OCc3ccccc3)cc2)CC1 | -25 | -5 | 8 | 58* | -2 | 5
CCOc1ccccc1CN1CCCC(CNS(=O)(=O)c2ccc(OC)cc2)C1 (stereo not given) | -37 | -14 | 2 | 38* | 13 | -14
CN(C)/C=N/C(=S)Nc1ccc(Cl)cc1 | 13 | -2 | 10 | -5 | -7 | 1
O=C(Cn1cnc2c(nnn2Cc2ccc(F)cc2)c1=O)NCc1ccc(F)cc1 | 13 | -9 | 2 | -16 | -4 | 8
COc1ccc(C2(c3ccc(OC)cc3)NC(=O)N(CC(=O)Nc3cc(C)ccc3OC)C2=O)cc1 | 8 | 0 | 8 | -7 | 4 | -1
C/C(=N\Nc1nc2ccccc2s1)c1ccc(Br)s1 | 10 | -8 | -1 | -15 | 2 | -8
N#CCC(=O)Nc1ccc(C(=O)NCCC(c2ccccc2)c2ccccc2)cc1 | 5 | 0 | 6 | -5 | -7 | 2
C[C@H]1CN([C@@H](C)CO)C(=O)Cc2cc(NC(=O)CCC(F)(F)F)ccc2O[C@H]1CN(C)C(=O)Nc1ccc(F)cc1 | 5 | -5 | 0 | 4 | 3 | 6
CCOC(=O)CSc1nnc(Cc2ccc(OC)cc2)n1-c1ccccc1 | 11 | -3 | 1 | -17 | -6 | 4
Cc1ccc(C(=O)NCc2ccco2)cc1Br | 7 | -3 | 1 | -4 | -5 | 20*
Cc1cc(OCc2nnc(SCC(=O)OC3CCCCC3)o2)ccc1Cl | 6 | -3 | 0 | 5 | -2 | 4
CC(C)n1c(=O)c2ccccc2n1Cc1cn(Cc2cccnc2)nn1 | 12 | 4 | 0 | -24 | -8 | 12
CCN1CCN(c2ncnc3c2cnn3-c2ccccc2)CC1 | 10 | -8 | 1 | -4 | -11 | 11
CC(=O)Nc1ccc(Sc2ncccc2C(=O)Nc2ccc(F)cc2)cn1 | -24 | 69* | 94* | 52* | 26 | -26
CCN1CCCC1CN(Cc1cc2c(C)cc(C)cc2[nH]c1=O)C(=O)NC1CCCCC1 (stereo not given) | 3 | -5 | 0 | -2 | 36* | -9
O=C(Nc1ccnn1C1CCN(Cc2cc(Cl)ccc2O)CC1)c1cccnc1 | -16 | -5 | 2 | 40* | 1 | -6
O=[N+]([O-])c1ccc(C[n+]2ccccc2)cc1 | 17 | -6 | 0 | -1 | 3 | 25*
COc1cc(CC(=O)OCC(=O)Nc2ccc3c(c2)OCCO3)cc(OC)c1OC | 1 | -4 | 1 | -6 | 3 | -3
O=C1N=c2ccccc2=C1c1sc(NS(=O)(=O)Cc2ccccc2)nc1O | 6 | 0 | 0 | -4 | 5 | -10
C[C@H](CO)N1C[C@H](C)[C@@H](CN(C)S(=O)(=O)c2ccccc2)Oc2ccc(NC(=O)CCC(F)(F)F)cc2C1=O | -31 | -11 | 1 | 77* | 10 | 5
Cn1c2c(c(=O)n(C)c1=O)C(C(F)(F)F)(C(F)(F)F)N=C(c1ccc(Cl)cc1)N2 | -9 | 5 | 9 | 24* | 9 | -5
O=S(=O)(/N=S1\CC=CCN1S(=O)(=O)c1ccccc1)c1ccccc1 (stereo not given) | 5 | 38* | 60* | 4 | 14 | -6
CN(C)CCCCOc1ccccc1F | 5 | 1 | -1 | -10 | -5 | -4
SMILES | CHRM1 PAM | M1 ag | M4 ag | CHRM1 antagonist | CHRM4 antagonist | M4 PAM
O=C(NCCC1=CCCCC1)C1CCN(S(=O)(=O)c2ccc(-n3cnnn3)cc2)CC1 | 7 | -4 | 2 | -12 | 4 | -2
COC(=O)c1sc(-c2ccccc2)cc1NC(=O)c1ccc(OC)cc1 | 3 | -2 | 1 | -7 | -15 | 24*
Cc1cc2cc3c(cc2nc1SCC(=O)N1CCN(C(=O)c2ccco2)CC1)OCO3 | 6 | -6 | 1 | -8 | -3 | 15
CCOC(=O)C1=C(COC(=O)CCOc2ccc(OCC)cc2)NC(=O)NC1C (stereo not given) | -1 | -1 | 16 | -6 | -23 | 1
Cc1nc2ccccc2n1Cc1n[nH]c(=S)n1-c1ccc(Cl)cc1 | 9 | -5 | 0 | -2 | -1 | -4
COCCN1C(=O)/C(=C/c2ccc(N3CCCC3)cc2C)SC1=S | -9 | 7 | 7 | 31* | 6 | -7
O=C(COc1ccccc1)NC1CCS(=O)(=O)C1 (stereo not given) | 9 | -1 | 1 | -3 | -6 | 1
CCCC(=O)N(C1CC(C)C(C#N)(C#N)C1(C#N)C#N)N(C)C (stereo not given) | 2 | -4 | 2 | 2 | 47* | -21
COc1ccc(NS(=O)(=O)c2cc(NC(=O)CCNC(C)=O)ccc2N2CCCCC2)cc1 | -11 | -5 | 5 | 44* | -3 | -2
CN(CC(=O)Nc1cccc(S(=O)(=O)N2CCCC2)c1)Cc1ccccc1 | 0 | -7 | 1 | -2 | -1 | -1
CCC(CO)NCC(O)COCc1ccc2c(c1)OCO2 (stereo not given) | 7 | -3 | 1 | -12 | -13 | 20*
O=C(CN1CCN(Cc2ccc3c(c2)OCO3)CC1)Nc1ccc2[nH]c(=O)[nH]c2c1 | 15 | -7 | 0 | -20 | -3 | 16*
Cc1nnsc1SCCNC(=O)Nc1ccc(Cl)cc1 | -13 | 3 | 14 | 37* | 9 | -3
O=C(Nc1ccccc1Cl)c1cc(C2CCCCN2C(=O)C2CCCCC2)on1 (stereo not given) | -3 | -8 | 0 | -8 | 7 | -3
c1cnc2c(SCc3ccc(-c4nnco4)cc3)cccc2c1 | 15 | 16* | 2 | -45 | -1 | 4
CC1=C(C(=O)N2CCOCC2)CC(CC(=O)NCCCCc2ccccc2)C(=O)N1CCCN1CCCC1=O (stereo not given) | 5 | -1 | 1 | -9 | -13 | 3
CC(C)CCNC(=O)Cn1c(=O)oc2cc(S(=O)(=O)N3CCc4ccccc43)ccc21 | -23 | -12 | 4 | 31* | 14 | -10
CCOC(=O)C1[C@H]2C(=O)N(C(C)c3ccc(OC)cc3)C[C@]23C=C[C@H]1O3 (stereo not given in full) | -21 | -9 | 0 | 69* | 75* | -32
